Screening results: PubChem, several laboratories
An excerpt weighted towards active compounds, which were near 4.2% of everything screened.
tim10-1 inh: tim10-1 yeast growth inhibition; S. cerevisiae tim10-1 ts strain growth, BacTiter-Glo, 24 h; inhibition, % at 20 µM; 330,000 compounds, 2.2% hits;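 active = inhibition of at least 40%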;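 also: mutant grown at 25 °C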
NLRP3 yeast inh: blocks the NALP3 inflammasome reconstituted in yeast; Yeast reconstituted NLRP3/ASC/caspase-1, beta-gal luminescence, 24 h; inhibition, % at 10 µM; 330,000 compounds, 0.39% hits;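 active = inhibition of 50% or more; inactive = inhibition below 50%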
TIM10 inh: TIM10 yeast growth inhibition; S. cerevisiae TIM10 strain growth, BacTiter-Glo luminescence, 24 h; inhibition, % at 10 µM; 330,000 compounds, 1.4% hits;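 active = inhibition of 40% or more at the single tested concentration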;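 also: wild-type TIM10 isogenic control strain grown at permissive 25 °C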
NALP1 inh: blocks the NALP1 inflammasome reconstituted in yeast | 280,000 compounds, 0.61% hits | inhibition, % at 10 µM | S. cerevisiae NALP1/ASC/caspase-1 growth, X-gal OD620, 72 h | AID 2071; in the data active = inhibition mostly above about 24%, no sharp cut-off; inactive = mostly below about 32%
V-ATPase pH: yeast V-ATPase proton transport regulation by pHLuorin; S. cerevisiae, pHLuorin cytosolic pH fluorescence; response, % at 10 µM; 350,000 compounds, 0.37% hits; in the data active = response mostly above about 7.3%, no sharp cut-off; inactive = mostly below about 5.4%; also: actives read high
tim23-1 inh: inhibits growth of tim23-1 mutant yeast; S. cerevisiae tim23-1 growth, BacTiter-Glo luminescence, 24 h; inhibition, % at 20 µM; 330,000 compounds, 1.3% hits;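 active = growth inhibition of the mutant yeast at or above 50%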;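 also: temperature-sensitive mutant grown at 25 °C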
tim10-1 conf: confirmation of tim10-1 mutant yeast growth inhibitors. shares compounds with tim10-1 inh. S. cerevisiae tim10-1 ts strain growth, BacTiter-Glo, 24 h. inhibition, % at 20 µM. 7,400 compounds, 56% hits. AID 463213;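 active = inhibition of yeast growth at or above a set limit in either of two repeat tests at 20 µM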;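 also: tim10-1 mutant grown at permissive 25 °C to find synthetic lethal compounds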
Hits are given with their value.

For CCN(CC)c1ncnc2c1sc1nc(C)cc(C)c12 the results were tim10-1 inh 43, NLRP3 yeast inh inactive, TIM10 inh inactive, NALP1 inh inactive, V-ATPase pH inactive, tim23-1 inh inactive and tim10-1 conf inactive.
`CCOc1ccc(CN=C(N)N=C(N)N)cc1Cl` gave tim10-1 inh inactive, NLRP3 yeast inh inactive, TIM10 inh inactive, NALP1 inh inactive, V-ATPase pH inactive and tim23-1 inh inactive.
For O=C1NC(=O)C(Cc2ccccc2)(c2ccccc2)N1 (centres undefined) the results were V-ATPase pH inactive.
For Cc1c(NC(=O)/C(=C/c2cccs2)NC(=O)c2ccccc2)c(=O)n(-c2ccccc2)n1C the results were tim10-1 inh inactive, NLRP3 yeast inh inactive, TIM10 inh inactive, NALP1 inh inactive, V-ATPase pH inactive and tim23-1 inh inactive.
`Cc1csc(NC(=O)c2cc3c(s2)CCCC3)n1` gave tim10-1 inh inactive, NLRP3 yeast inh inactive, TIM10 inh inactive, NALP1 inh inactive, V-ATPase pH inactive and tim23-1 inh inactive.
For COc1ccc(CC(=O)Nc2nc(-c3cc(OC)ccc3OC)cs2)cc1 the results were tim10-1 inh 42.6, NLRP3 yeast inh inactive, TIM10 inh inactive, NALP1 inh inactive, V-ATPase pH inactive, tim23-1 inh inactive and tim10-1 conf 34.8.
For Cc1cccc(Cc2cnc(N3C(=N)SC(c4ccccc4)C3=O)s2)c1 (centres undefined) the results were tim10-1 inh 44.5, NLRP3 yeast inh inactive, TIM10 inh inactive, V-ATPase pH inactive, tim23-1 inh inactive and tim10-1 conf 30.1.
`CC(C)c1cc(-c2n[nH]c(=S)n2Cc2ccccc2)cs1` gave tim10-1 inh 47, NLRP3 yeast inh inactive, TIM10 inh inactive, NALP1 inh inactive, V-ATPase pH inactive, tim23-1 inh inactive and tim10-1 conf inactive.
`COc1ccc(/C=C/c2ccc(=O)n(Cc3ccccc3)n2)cc1` gave tim10-1 inh 40.1, NLRP3 yeast inh inactive, TIM10 inh inactive, NALP1 inh inactive, V-ATPase pH inactive, tim23-1 inh inactive and tim10-1 conf inactive.
`CCN1C(=O)C2(C(C#N)=C(N)Oc3c2c(C)nn3-c2ccccc2)c2ccccc21` (centres undefined) gave tim10-1 inh 64.5, NLRP3 yeast inh inactive, TIM10 inh inactive, NALP1 inh inactive, V-ATPase pH inactive, tim23-1 inh inactive and tim10-1 conf 62.5.
For Cc1cccnc1NC(=O)c1ccc([N+](=O)[O-])o1 the results were tim10-1 inh inactive, NLRP3 yeast inh inactive, TIM10 inh inactive, NALP1 inh inactive, V-ATPase pH inactive and tim23-1 inh inactive.
O=C(Nc1nc(-c2ccco2)c(-c2ccco2)s1)c1c(F)cccc1Cl was read as tim10-1 inh inactive, NLRP3 yeast inh inactive, TIM10 inh inactive, V-ATPase pH inactive and tim23-1 inh inactive.
CCOc1cc(N2CCOCC2)c(OCC)cc1NC(C)C(=O)N1CCN(CC)CC1 (centres undefined) was read as NALP1 inh inactive and V-ATPase pH inactive.
Cn1c(=O)c2c(nc(SCC(=O)NCc3ccc4c(c3)OCO4)n2Cc2ccc(Cl)cc2)n(C)c1=O was read as tim10-1 inh 40.7, NLRP3 yeast inh inactive, TIM10 inh inactive, NALP1 inh inactive, V-ATPase pH inactive, tim23-1 inh inactive and tim10-1 conf inactive.
For CCOc1ccc(-c2[nH]nc3c2C(c2cccnc2)C(C#N)=C(N)O3)cc1 (centres undefined) the results were tim10-1 inh inactive, NLRP3 yeast inh inactive, TIM10 inh inactive, NALP1 inh inactive, V-ATPase pH inactive and tim23-1 inh inactive.
For CN(C)c1nnnn1Cc1ccc(Cl)cc1Cl the results were tim10-1 inh inactive, NLRP3 yeast inh inactive, TIM10 inh inactive, NALP1 inh inactive, V-ATPase pH inactive and tim23-1 inh inactive.
Screening COc1cc2c(cc1OC)C(c1cc(C)ccc1C)CC(=O)N2 (centres undefined) returned tim10-1 inh inactive, NLRP3 yeast inh inactive, TIM10 inh inactive, NALP1 inh inactive, V-ATPase pH inactive and tim23-1 inh inactive.
`c1ccc(-c2nc(-c3ccccn3)no2)cc1` gave tim10-1 inh inactive, NLRP3 yeast inh inactive, TIM10 inh inactive, NALP1 inh inactive, V-ATPase pH inactive and tim23-1 inh inactive.
